# Reference: the supplement of paper PMC4466140
# B1: unnamed (peptide)
# chain: QNTPPLPPKPKSPHL
# Target: AgAbp1
# Experiment: SPOT peptide array binding signal intensity (averaged, normalized) (arbitrary units (background-subtracted, floor 0; scale differs between SH3 domains)); higher = stronger binding of the SH3 domain to the peptide
# Procedure: (§1)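 GST-tagged SH3 domains from S. cerevisiae (Sc), A. gossypii (Ag), C. albicans (Ca) and S. pombe (Sp) were incubated at 10 ug/ml overnight at 4 C on cellulose SPOT membranes carrying 292 synthetic 15-mer peptides mined from the S. cerevisiae proteome (cysteines replaced by serines). Binding was detected with anti-GST antibody, HRP secondary and chemiluminescence, quantified with Genespotter, and reported as normalized spot intensities averaged over biological replicates.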
row,Binder,SPOT peptide array binding signal intensity
1,B1,29

# Target: AgBbc1
# Experiment: as above
# Procedure: as §1
row,Binder,SPOT peptide array binding signal intensity
1,B1,4.75

# Target: AgBem1-D1
# Experiment: as above
# Procedure: as §1
row,Binder,SPOT peptide array binding signal intensity
1,B1,≤ 0

# Target: AgBzz1-D1
# Experiment: as above
# Procedure: as §1
row,Binder,SPOT peptide array binding signal intensity
1,B1,30

# Target: AgBzz1-D2
# Experiment: as above
# Procedure: as §1
row,Binder,SPOT peptide array binding signal intensity
1,B1,38

# Target: AgCyk3
# Experiment: as above
# Procedure: as §1
row,Binder,SPOT peptide array binding signal intensity
1,B1,≤ 0

# Target: AgFus1
# Experiment: as above
# Procedure: as §1
row,Binder,SPOT peptide array binding signal intensity
1,B1,17.5

# Target: AgHof1
# Experiment: as above
# Procedure: as §1
row,Binder,SPOT peptide array binding signal intensity
1,B1,777

# Target: AgHse1
# Experiment: as above
# Procedure: as §1
row,Binder,SPOT peptide array binding signal intensity
1,B1,39.5

# Target: AgLsb1
# Experiment: as above
# Procedure: as §1
row,Binder,SPOT peptide array binding signal intensity
1,B1,1

# Target: AgLsb4
# Experiment: as above
# Procedure: as §1
row,Binder,SPOT peptide array binding signal intensity
1,B1,60.5

# Target: AgMyo5
# Experiment: as above
# Procedure: as §1
row,Binder,SPOT peptide array binding signal intensity
1,B1,≤ 0

# Target: AgNbp2
# Experiment: as above
# Procedure: as §1
row,Binder,SPOT peptide array binding signal intensity
1,B1,6.5

# Target: AgRvs167
# Experiment: as above
# Procedure: as §1
row,Binder,SPOT peptide array binding signal intensity
1,B1,1

# Target: AgSho1
# Experiment: as above
# Procedure: as §1
row,Binder,SPOT peptide array binding signal intensity
1,B1,54

# Target: AgSla1-D1-D2
# Experiment: as above
# Procedure: as §1
row,Binder,SPOT peptide array binding signal intensity
1,B1,2

# Target: AgSla1-D3
# Experiment: as above
# Procedure: as §1
row,Binder,SPOT peptide array binding signal intensity
1,B1,1.5

# Target: CaAbp1-D1
# Experiment: as above
# Procedure: as §1
row,Binder,SPOT peptide array binding signal intensity
1,B1,55

# Target: CaAbp1-D2
# Experiment: as above
# Procedure: as §1
row,Binder,SPOT peptide array binding signal intensity
1,B1,226

# Target: CaBbc1
# Experiment: as above
# Procedure: as §1
row,Binder,SPOT peptide array binding signal intensity
1,B1,41.5

# Target: CaBem1-D1
# Experiment: as above
# Procedure: as §1
row,Binder,SPOT peptide array binding signal intensity
1,B1,≤ 0

# Target: CaBzz1-D1
# Experiment: as above
# Procedure: as §1
row,Binder,SPOT peptide array binding signal intensity
1,B1,46.5

# Target: CaBzz1-D2
# Experiment: as above
# Procedure: as §1
row,Binder,SPOT peptide array binding signal intensity
1,B1,48.2

# Target: CaCyk3
# Experiment: as above
# Procedure: as §1
row,Binder,SPOT peptide array binding signal intensity
1,B1,1

# Target: CaFus1
# Experiment: as above
# Procedure: as §1
row,Binder,SPOT peptide array binding signal intensity
1,B1,≤ 0

# Target: CaHof1
# Experiment: as above
# Procedure: as §1
row,Binder,SPOT peptide array binding signal intensity
1,B1,3

# Target: CaHse1
# Experiment: as above
# Procedure: as §1
row,Binder,SPOT peptide array binding signal intensity
1,B1,1110

# Target: CaLsb1
# Experiment: as above
# Procedure: as §1
row,Binder,SPOT peptide array binding signal intensity
1,B1,0.5

# Target: CaLsb4
# Experiment: as above
# Procedure: as §1
row,Binder,SPOT peptide array binding signal intensity
1,B1,521

# Target: CaMyo5
# Experiment: as above
# Procedure: as §1
row,Binder,SPOT peptide array binding signal intensity
1,B1,4

# Target: CaNbp2
# Experiment: as above
# Procedure: as §1
row,Binder,SPOT peptide array binding signal intensity
1,B1,≤ 0

# Target: CaRvs167
# Experiment: as above
# Procedure: as §1
row,Binder,SPOT peptide array binding signal intensity
1,B1,5.67

# Target: CaRvs167-3
# Experiment: as above
# Procedure: as §1
row,Binder,SPOT peptide array binding signal intensity
1,B1,6

# Target: CaSho1
# Experiment: as above
# Procedure: as §1
row,Binder,SPOT peptide array binding signal intensity
1,B1,81

# Target: CaSla1-D1-D2
# Experiment: as above
# Procedure: as §1
row,Binder,SPOT peptide array binding signal intensity
1,B1,≤ 0

# Target: CaSla1-D3
# Experiment: as above
# Procedure: as §1
row,Binder,SPOT peptide array binding signal intensity
1,B1,3.5

# Target: ScAbp1
# Experiment: as above
# Procedure: as §1
row,Binder,SPOT peptide array binding signal intensity
1,B1,≤ 0

# Target: ScBbc1
# Experiment: as above
# Procedure: as §1
row,Binder,SPOT peptide array binding signal intensity
1,B1,≤ 0

# Target: ScBem1-D1
# Experiment: as above
# Procedure: as §1
row,Binder,SPOT peptide array binding signal intensity
1,B1,≤ 0

# Target: ScBzz1-D1
# Experiment: as above
# Procedure: as §1
row,Binder,SPOT peptide array binding signal intensity
1,B1,≤ 0

# Target: ScBzz1-D2
# Experiment: as above
# Procedure: as §1
row,Binder,SPOT peptide array binding signal intensity
1,B1,4

# Target: ScCyk3
# Experiment: as above
# Procedure: as §1
row,Binder,SPOT peptide array binding signal intensity
1,B1,1

# Target: ScFus1
# Experiment: as above
# Procedure: as §1
row,Binder,SPOT peptide array binding signal intensity
1,B1,21

# Target: ScHof1
# Experiment: as above
# Procedure: as §1
row,Binder,SPOT peptide array binding signal intensity
1,B1,196

# Target: ScHse1
# Experiment: as above
# Procedure: as §1
row,Binder,SPOT peptide array binding signal intensity
1,B1,≤ 0

# Target: ScLsb1
# Experiment: as above
# Procedure: as §1
row,Binder,SPOT peptide array binding signal intensity
1,B1,1

# Target: ScLsb2
# Experiment: as above
# Procedure: as §1
row,Binder,SPOT peptide array binding signal intensity
1,B1,1

# Target: ScLsb3
# Experiment: as above
# Procedure: as §1
row,Binder,SPOT peptide array binding signal intensity
1,B1,4390

# Target: ScLsb4
# Experiment: as above
# Procedure: as §1
row,Binder,SPOT peptide array binding signal intensity
1,B1,52

# Target: ScMyo3
# Experiment: as above
# Procedure: as §1
row,Binder,SPOT peptide array binding signal intensity
1,B1,2

# Target: ScMyo5
# Experiment: as above
# Procedure: as §1
row,Binder,SPOT peptide array binding signal intensity
1,B1,≤ 0

# Target: ScNbp2
# Experiment: as above
# Procedure: as §1
row,Binder,SPOT peptide array binding signal intensity
1,B1,7.5

# Target: ScPex13
# Experiment: as above
# Procedure: as §1
row,Binder,SPOT peptide array binding signal intensity
1,B1,1360

# Target: ScRvs167
# Experiment: as above
# Procedure: as §1
row,Binder,SPOT peptide array binding signal intensity
1,B1,57.2

# Target: ScSho1
# Experiment: as above
# Procedure: as §1
row,Binder,SPOT peptide array binding signal intensity
1,B1,268

# Target: ScSla1-D1-D2
# Experiment: as above
# Procedure: as §1
row,Binder,SPOT peptide array binding signal intensity
1,B1,≤ 0

# Target: ScSla1-D3
# Experiment: as above
# Procedure: as §1
row,Binder,SPOT peptide array binding signal intensity
1,B1,4.5

# Target: SpAbp1-D1
# Experiment: as above
# Procedure: as §1
row,Binder,SPOT peptide array binding signal intensity
1,B1,≤ 0

# Target: SpBbc1
# Experiment: as above
# Procedure: as §1
row,Binder,SPOT peptide array binding signal intensity
1,B1,≤ 0

# Target: SpBzz1-D1
# Experiment: as above
# Procedure: as §1
row,Binder,SPOT peptide array binding signal intensity
1,B1,302

# Target: SpBzz1-D2
# Experiment: as above
# Procedure: as §1
row,Binder,SPOT peptide array binding signal intensity
1,B1,2.5

# Target: SpCyk3
# Experiment: as above
# Procedure: as §1
row,Binder,SPOT peptide array binding signal intensity
1,B1,≤ 0

# Target: SpHof1
# Experiment: as above
# Procedure: as §1
row,Binder,SPOT peptide array binding signal intensity
1,B1,≤ 0

# Target: SpHof1-2
# Experiment: as above
# Procedure: as §1
row,Binder,SPOT peptide array binding signal intensity
1,B1,11.2

# Target: SpHof1-3
# Experiment: as above
# Procedure: as §1
row,Binder,SPOT peptide array binding signal intensity
1,B1,28.8

# Target: SpHse1
# Experiment: as above
# Procedure: as §1
row,Binder,SPOT peptide array binding signal intensity
1,B1,16

# Target: SpLsb1
# Experiment: as above
# Procedure: as §1
row,Binder,SPOT peptide array binding signal intensity
1,B1,956

# Target: SpLsb4
# Experiment: as above
# Procedure: as §1
row,Binder,SPOT peptide array binding signal intensity
1,B1,1280

# Target: SpMyo1
# Experiment: as above
# Procedure: as §1
row,Binder,SPOT peptide array binding signal intensity
1,B1,19.5

# Target: SpNbp2
# Experiment: as above
# Procedure: as §1
row,Binder,SPOT peptide array binding signal intensity
1,B1,42

# Target: SpPex13
# Experiment: as above
# Procedure: as §1
row,Binder,SPOT peptide array binding signal intensity
1,B1,0.5

# Target: SpRvs167
# Experiment: as above
# Procedure: as §1
row,Binder,SPOT peptide array binding signal intensity
1,B1,1090

# Target: SpSla1-D1-D2
# Experiment: as above
# Procedure: as §1
row,Binder,SPOT peptide array binding signal intensity
1,B1,≤ 0

# Target: SpSla1-D3
# Experiment: as above
# Procedure: as §1
row,Binder,SPOT peptide array binding signal intensity
1,B1,3
